Several values for one entry are separate records, joined by “and”; a condition that tells them apart may be missing. Equal values may be shown once. Records with an inconclusive call do not appear. The source holds several records for some structures; these can differ, active in one and inactive in another. Activity calls are given as the source filed them. Rule for the calls, unless noted: active = hit-call score of the fitted dose curve at least 0.9, where 1 is the maximum; inactive = score below 0.9.
Assays:
[1] = APR_HepG2_CellCycleArrest_1hr: Apredica 1-hour HepG2 Assay for Cell Cycle Arrest (AID 2282666); details: high-content imaging, actives raise or lower the signal
How it was run: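 HepG2 cells exposed for 1 h to 0.39–200 uM compound (0.5% DMSO). Fixed, Hoechst-stained nuclei imaged by ArrayScan; DNA content quantified by Cell Cycle analysis; bidirectional fit against DMSO.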

[2] = ACEA_ER_80hr: ACEA Biosciences xCELLigence Real-Time Cell Analysis on Estrogen Receptor Agonism for Proliferation (AID 2282667; active = hit-call score of the fitted dose curve at least 0.9, where 1 is the maximum); details: T47D proliferation, impedance (xCELLigence), 80 h
How it was run: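 Estrogen-driven proliferation is captured as electrode impedance in T47D cells 80 h after compound addition. Test articles ran at 8 concentrations, 1:4 dilutions from 100 uM final, in two replicate plates.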

[3] = APR_HepG2_CellLoss_1hr: Apredica 1-hour HepG2 Assay for Cell Loss (AID 2282668); details: high-content imaging;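 note: curves fitted both ways against DMSO so gain or loss of cells counts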
How it was run: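 HepG2 cells were treated for 1 h with compound at 0.39–200 uM, in duplicate, in 0.5% DMSO. After formaldehyde fixation, Hoechst 33342-stained nuclei were imaged on an ArrayScan to count cells. Data were fitted bidirectionally versus DMSO.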

[4] = APR_HepG2_p53Act_1hr: Apredica 1-hour HepG2 Assay for p53 Activation (AID 2282671); details: high-content imaging, actives raise or lower the signal
How it was run: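 HepG2 cells treated 1 h with compound at 0.39–200 uM (10 concentrations, duplicate) in 0.5% DMSO. Formaldehyde-fixed, permeabilised cells immunostained for p53 with Hoechst 33342; high-content imaging, bidirectional fit versus DMSO.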

[5] = APR_HepG2_MitoticArrest_1hr: Apredica 1-hour HepG2 Assay for Mitotic Arrest (AID 2282672); details: high-content imaging, actives raise or lower the signal
How it was run: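 HepG2 cells exposed 1 hr to compounds at 0.39–200 uM (0.5% v/v DMSO final), then fixed in 3.7% formaldehyde and immunostained for phospho-histone H3 with Hoechst 33342. Mitotic arrest scored by automated fluorescence imaging, fitted bidirectionally versus DMSO.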

[6] = APR_HepG2_P-H2AX_1hr: Apredica 1-hour HepG2 Assay for H2AX Phosphorylation (AID 2282673); details: high-content imaging, actives raise or lower the signal
How it was run: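 HepG2 dosed 1 hr at 0.39-200 uM (0.5% DMSO final), duplicate. Fixed in 3.7% formaldehyde, Triton permeabilized, immunostained for phospho-histone H2A.x (1:200) with Hoechst 33342; ArrayScan 20x imaging, bidirectional fit vs DMSO.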

[7] = APR_HepG2_MitoMass_1hr: Apredica 1-hour HepG2 Assay for Mitochondrial Mass (AID 2282674); details: high-content imaging, actives raise or lower the signal
How it was run: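 HepG2 cells dosed 1 hr with 0.39-200 uM compound (0.5% DMSO), duplicate wells. Mitochondria stained with 250 nM MitoTracker Red CMXRos for 30 min before formaldehyde fixation, imaged at 20x by ArrayScan; bidirectional fit versus DMSO.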

[8] = APR_HepG2_MitoMembPot_1hr: Apredica 1-hour HepG2 Assay for Mitochondrial Membrane Potential (AID 2282675); details: imaging, actives raise or lower the signal
How it was run: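 HepG2 cells dosed 1 hour with 0.39–200 uM compound in duplicate, 0.5% DMSO final. MitoTracker Red CMXRos (250 nM, 30 min) loaded before formaldehyde fixation; fluorescence quantified by high-content imaging, bidirectional fitting versus DMSO.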

[9] = APR_HepG2_CellCycleArrest_24hr: Apredica 24-hour HepG2 Assay for Cell Cycle Arrest (AID 2282905); details: imaging, actives raise or lower the signal;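 note: cell cycle arrest scored as ratio of 2N to 4N nuclear DNA content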
How it was run: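 Cell cycle arrest is scored from nuclear DNA content measured by high-content imaging of Hoechst 33342-stained HepG2 cells following 24-hour treatment at ten concentrations up to 200 uM, with DMSO as baseline.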

[10] = APR_HepG2_StressKinase_1hr: Apredica 1-hour HepG2 Assay for Stress Kinase (AID 2282906); details: HepG2 stress kinase (phospho-c-Jun) imaging, actives raise or lower the signal
How it was run: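 HepG2 cells dosed 0.39-200 uM (0.5% DMSO) for 1 h, then formaldehyde-fixed. Stress kinase read by phospho-c-Jun immunofluorescence using high-content imaging; bidirectional fit vs DMSO.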

[11] = APR_HepG2_NuclearSize_24hr: Apredica 24-hour HepG2 Assay for Nuclear Size (AID 2282907); details: high-content imaging, actives raise or lower the signal
How it was run: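 Compounds in DMSO (final 0.5%) were added to human HepG2 hepatoma cells at ten concentrations up to 200 uM for 24 hr. Fixed nuclei were stained with Hoechst 33342, and nuclear diameter was quantified from automated images.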

[12] = APR_HepG2_MicrotubuleCSK_24hr: Apredica 24-hour HepG2 Assay for Microtubule CSK Stabilty (AID 2282909); details: HepG2 microtubule cytoskeleton imaging, actives raise or lower the signal
How it was run: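 Steps: dose HepG2 for 24 h (0.39–200 uM, 0.5% DMSO); fix 30 min in 3.7% formaldehyde at room temperature; permeabilize; stain alpha-tubulin 60 min; image microtubule cytoskeleton at 20x. Signal change fitted in both directions relative to DMSO.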

[13] = APR_HepG2_MitoticArrest_24hr: Apredica 24-hour HepG2 Assay for Mitotic Arrest (AID 2282910); details: high-content imaging, actives raise or lower the signal
How it was run: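 HepG2 cells, 24 h exposure at 0.39-200 uM (10 concentrations, duplicate, 0.5% DMSO). Fixed, stained for phospho-histone H3 with Hoechst; imaged by high-content microscopy, bidirectional fit versus DMSO.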

[14] = APR_HepG2_MitoMembPot_24hr: Apredica 24-hour HepG2 Assay for Mitochondrial Membrane Potential (AID 2282911); details: imaging, actives raise or lower the signal
How it was run: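 Mitochondrial dye uptake (MitoTracker Red CMXRos, 250 nM, 30 min pre-fixation) in HepG2 after 24 hr compound exposure, 0.39–200 uM; ArrayScan images at 20x, activity fitted in both directions relative to DMSO.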

[15] = APR_HepG2_MitoMass_24hr: Apredica 24-hour HepG2 Assay for Mitochondrial Mass (AID 2282912); details: high-content imaging, actives raise or lower the signal
How it was run: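 The liver line HepG2 was dosed in duplicate across a 0.39–200 uM series, with final DMSO held at 0.5% v/v, and harvested at 24 hr. High-content imaging measured mitochondrial dye staining.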

[16] = APR_HepG2_p53Act_24hr: Apredica 24-hour HepG2 Assay for p53 Activation (AID 2282913); details: high-content imaging, actives raise or lower the signal;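 note: p53 protein immunofluorescence averaged per cell in HepG2 with Hoechst nuclei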
How it was run: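 Following 24 hr dosing of HepG2 at 0.39–200 uM, the cells undergo formaldehyde fixation, Triton permeabilization and multiplexed antibody labeling that includes p53 (Cy5). Signal from the imaging is referenced to DMSO solvent controls.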

[17] = APR_HepG2_CellCycleArrest_72hr: Apredica 72-hour HepG2 Assay for Cell Cycle Arrest (AID 2282914); details: high-content imaging, actives raise or lower the signal
How it was run: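 Using multiplexed high-content imaging, HepG2 nuclei stained with Hoechst 33342 (2 ug/mL) were analysed for DNA content after fixation and permeabilization. Treatment lasted 72 hr across 0.39–200 uM in duplicate with final DMSO 0.5% v/v; DMSO served as negative control.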

[18] = APR_HepG2_NuclearSize_1hr: Apredica 1-hour HepG2 Assay for Nuclear Size (AID 2282670); details: high-content imaging, actives raise or lower the signal
How it was run: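 HepG2 cells dosed 1 hr with 0.39–200 uM compound (0.5% DMSO), formaldehyde-fixed, Hoechst 33342-stained and imaged at 20x; nuclear diameter from nuclear stain, fitted bidirectionally against DMSO.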

[19] = APR_HepG2_CellLoss_24hr: Apredica 24-hour HepG2 Assay for Cell Loss (AID 2282908); details: high-content imaging;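 note: fit in both directions so a hit may be cell loss or gain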
How it was run: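 Cell number is quantified by fluorescence imaging of Hoechst 33342-stained nuclei following dosing at 0.39–200 uM in 0.5% DMSO. Curves are fitted in both directions from the DMSO baseline.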

[20] = APR_HepG2_MicrotubuleCSK_1hr: Apredica 1-hour HepG2 Assay for Microtubule CSK Stabilty (AID 2282669); details: HepG2 microtubule cytoskeleton imaging, actives raise or lower the signal
How it was run: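 HepG2 cells exposed 1 h to 0.39–200 uM compound (0.5% DMSO, duplicates), then formaldehyde-fixed, permeabilized and immunostained for alpha-tubulin with Hoechst nuclei. Imaged by ArrayScan high-content analysis; bidirectional fit versus DMSO.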

Measured: AC50

C=CCC1=C(C)C(OC(=O)C2C(C=C(C)C)C2(C)C)CC1=O (stereo unspecified)
active: [8] 100 µM | [11] 53.2 µM | [12] 30.6 µM and 29.7 µM | [13] 35.4 µM and 43.3 µM and 46.9 µM | [14] 112 µM | [15] 29 µM and 48.5 µM and 56.1 µM | [16] 42 µM | [17] 34.4 µM
inactive: [1] | [2] | [3] | [4] | [5] | [6] | [7] | [9] | [10] | [11] | [12] | [13] | [14] | [15] | [16] | [17]

COC(=O)C=C(C)OP(=O)(OC)OC
not listed: [3] | [7] | [18] | [19] | [20]
inactive: all other assays above

CCCN(CCC)c1c([N+](=O)[O-])cc(S(N)(=O)=O)cc1[N+](=O)[O-]
inactive: [2] | [5] | [8] | [9] | [10] | [11] | [12] | [13] | [14] | [15] | [17]
active: [1] 108 µM | [18] 61.6 µM | [6] 88.7 µM | [9] 34.9 µM | [11] 68.3 µM and 117 µM | [12] 109 µM | [13] 35.4 µM and 38.4 µM | [14] 31.6 µM and 117 µM and 110 µM | [15] 164 µM and 113 µM | [17] 27.2 µM and 57.9 µM and 34 µM

CN(C)C(=S)SSC(=S)N(C)C
active: [2] 2060 nM | [10] 3.07 µM | [12] 17.6 µM | [17] 0.039 µM
not listed: [3] | [18] | [19] | [20]
inactive: all other assays above

CNC(=S)S
active: [9] 20.5 µM | [12] 74.4 µM | [13] 85.2 µM
not listed: [3] | [7] | [19] | [20]
inactive: all other assays above

CCOP(=S)(OCC)SCn1c(=O)oc2cc(Cl)ccc21
active: [17] 85 µM
not listed: [3] | [7] | [18] | [19] | [20]
inactive: all other assays above

CCCCNC(=O)OCC#CI
inactive: [1] | [4] | [5] | [6] | [8] | [9] | [10] | [11] | [12] | [13] | [15] | [16] | [17]
active: [4] 54.5 µM | [5] 28.8 µM | [12] 14.7 µM | [14] 119 µM and 41 µM

N#CC(CCc1ccc(Cl)cc1)(Cn1cncn1)c1ccccc1 (stereo unspecified)
active: [19] 102 µM | [12] 104 µM | [13] 106 µM | [16] 103 µM
not listed: [3] | [7] | [18] | [20]
inactive: all other assays above

COP(N)(=O)SC (stereo unspecified)
not listed: [3] | [7] | [18] | [19] | [20]
inactive: all other assays above

CNC(=O)ON=CC(C)(C)SC
not listed: [3] | [7] | [18] | [19] | [20]
inactive: all other assays above

CS/C(C)=N/OC(=O)N(C)SN(C)C(=O)O/N=C(\C)SC
active: [2] 164 nM | [5] 29.7 µM
not listed: [3] | [7] | [18] | [19] | [20]
inactive: all other assays above

Oc1ccccc1-c1ccccc1
active: [9] 82.1 µM
not listed: [3] | [7] | [18] | [19] | [20]
inactive: all other assays above

COC(=O)C(C)Oc1ccc(Oc2ccc(Cl)cc2Cl)cc1 (stereo unspecified)
inactive: [1] | [20] | [4] | [5] | [6] | [8] | [9] | [10] | [11] | [12] | [13] | [14] | [15] | [16] | [17]
active: [14] 129 µM

C#CCOS(=O)OC1CCCCC1Oc1ccc(C(C)(C)C)cc1 (stereo unspecified)
active: [2] 355 nM | [8] 82.3 µM | [9] 3.03 µM | [12] 38.4 µM | [14] 6.31 µM | [17] 2.92 µM
not listed: [3] | [7] | [18] | [19] | [20]
inactive: all other assays above
